This is a sample that favours compounds with a hit; in the whole collection about 5.9% have one here.
LANA-H2A inh – blocks KSHV LANA binding to histone H2A/H2B; 0.6% of 320,000 active; AID 2629; inhibition, % (no concentration beside the values); cell-free LANA-H2A/H2B peptide, fluorescence polarization; Q9QR71; in the data active means inhibition mostly above about 10%, no sharp cut-off; inactive means mostly below about 6.7%
Target sequence (Q9QR71 whole entry, looked up): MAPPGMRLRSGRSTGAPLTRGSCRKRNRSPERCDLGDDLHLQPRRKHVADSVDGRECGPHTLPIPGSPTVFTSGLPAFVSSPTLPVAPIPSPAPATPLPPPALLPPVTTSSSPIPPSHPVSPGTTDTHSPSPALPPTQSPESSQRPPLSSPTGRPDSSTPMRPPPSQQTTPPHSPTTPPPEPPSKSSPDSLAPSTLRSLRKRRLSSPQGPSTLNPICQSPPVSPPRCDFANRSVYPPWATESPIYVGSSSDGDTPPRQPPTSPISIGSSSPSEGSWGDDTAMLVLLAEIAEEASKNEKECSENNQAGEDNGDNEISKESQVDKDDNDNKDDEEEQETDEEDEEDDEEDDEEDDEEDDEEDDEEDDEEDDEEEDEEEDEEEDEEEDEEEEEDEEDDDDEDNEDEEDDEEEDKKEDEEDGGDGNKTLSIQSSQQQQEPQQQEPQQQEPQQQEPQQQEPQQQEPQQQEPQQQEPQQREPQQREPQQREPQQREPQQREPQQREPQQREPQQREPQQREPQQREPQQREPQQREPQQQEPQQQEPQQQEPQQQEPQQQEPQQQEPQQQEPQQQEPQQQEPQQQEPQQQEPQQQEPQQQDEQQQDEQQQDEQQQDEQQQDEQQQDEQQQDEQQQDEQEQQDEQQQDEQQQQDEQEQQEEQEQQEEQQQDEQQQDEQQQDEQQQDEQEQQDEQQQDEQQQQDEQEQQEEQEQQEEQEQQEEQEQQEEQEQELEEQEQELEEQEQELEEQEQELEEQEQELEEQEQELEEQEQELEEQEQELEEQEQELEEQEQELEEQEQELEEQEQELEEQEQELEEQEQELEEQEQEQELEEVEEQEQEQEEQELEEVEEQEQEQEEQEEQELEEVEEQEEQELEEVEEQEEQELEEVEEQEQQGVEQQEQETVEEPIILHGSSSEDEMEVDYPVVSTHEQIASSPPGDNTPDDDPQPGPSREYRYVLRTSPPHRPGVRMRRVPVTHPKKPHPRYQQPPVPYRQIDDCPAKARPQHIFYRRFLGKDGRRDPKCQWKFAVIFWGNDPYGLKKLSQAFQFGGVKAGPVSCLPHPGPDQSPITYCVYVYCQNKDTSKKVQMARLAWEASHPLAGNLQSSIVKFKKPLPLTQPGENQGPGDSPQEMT
PRMT1 inh – inhibitors of human PRMT1; Q99873; recombinant PRMT1, activity-based probe fluorescence polarization; inhibition, % at 2.79 µM; 1.3% of 370,000 active;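 active means inhibition above about 21% made by adding two undisclosed values, limit read from the data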
ABHD5-PLIN5 inh – inhibitors of human ABHD5-perilipin-5 interaction | AID 602281 | 0.78% of 360,000 active | Split G. princeps luciferase complementation, luminescence, 4 h | Q00G26+Q8WTS1 | inhibition, % at 4 µM;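 active means inhibition above the mean inhibition across every tested compound plus 3 SD, cut at about 22% in these data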
Rtt109 Vps75 – blocks Candida albicans Rtt109/Vps75 acetyltransferase activity; 0.16% of 330,000 active; AID 540336; purified Rtt109/Vps75, ThioGlo CoA-SH fluorescence, 4 h; inhibition, % at 34.9 µM;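 active means inhibition of at least 50% in every replicate; inconclusive means best replicate reaches 50% inhibition but some replicates fall short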
ALR inh – blocks human ALR sulfhydryl oxidase activity; P55789; purified ALR, DTT oxidation, H2O2 HRP-luminol luminescence; inhibition, % (test concentration not listed); 3.8% of 290,000 active; AID 485317;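 active means mean replicate inhibition above about 79%, with every replicate also reaching it, limit read from the data; inconclusive means only one of the two criteria met; inactive means mean below limit and not every replicate reaching it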
rCAG RNA binder – r(CAG) repeat RNA binding. AID 651821. 1.3% of 370,000 active. TO-PRO-1 dye displacement fluorescence. inhibition, % at 3 µM;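 active means inhibition above the plate cutoff, the mean of all test compounds on that plate plus 3 SD, cut at about 35% in these data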;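 further: higher means more dye released from RNA so lower well fluorescence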
A number is an active result.

What do the screens show for `Cc1c(/C=C/C(=O)c2ccc(O)cc2)cnn1C`?
LANA-H2A inh: inactive; PRMT1 inh: inactive; ABHD5-PLIN5 inh: inactive; Rtt109 Vps75: inactive; ALR inh: inactive; rCAG RNA binder: inactive

Results for O=C(NCCOc1ccccc1)C1Nc2ccc(OC(F)(F)F)cc2C2C=CCC12 (centres undefined) ?
LANA-H2A inh: inactive; PRMT1 inh: inactive; ABHD5-PLIN5 inh: inactive; Rtt109 Vps75: inactive; ALR inh: inactive; rCAG RNA binder: inactive

What do the screens show for `Nc1nnc(-c2cc3ccccc3oc2=O)s1`?
LANA-H2A inh: inactive; PRMT1 inh: inactive; ABHD5-PLIN5 inh: inactive; Rtt109 Vps75: inactive; rCAG RNA binder: inactive

Results for COc1cccc(N(C)C(=O)[C@@H](C2CC2)[C@@H](O)c2ccc(C(C)=O)cc2)c1 ?
PRMT1 inh: inactive; rCAG RNA binder: inactive

What do the screens show for `COc1ccc2c(COC(=O)CC3Sc4ccccc4NC3=O)cc(=O)oc2c1` (centres undefined)?
LANA-H2A inh: 15.0; PRMT1 inh: inactive; ABHD5-PLIN5 inh: inactive; Rtt109 Vps75: inactive; ALR inh: inactive; rCAG RNA binder: inactive

Results for Nc1ccccc1NC1=CC(=O)CC(c2ccco2)C1 (centres undefined) ?
LANA-H2A inh: inactive; PRMT1 inh: inactive; ABHD5-PLIN5 inh: inactive; Rtt109 Vps75: inactive; ALR inh: 84; rCAG RNA binder: inactive

Results for CC(C)C(=O)c1ccc(O)c(O)c1 ?
LANA-H2A inh: inactive; PRMT1 inh: inactive; ABHD5-PLIN5 inh: inactive; Rtt109 Vps75: inactive; ALR inh: 99; rCAG RNA binder: inactive

How did COCCCNC(=O)CSc1c2c(nc3ccc(Cl)cc13)CCCC2 do in these assays?
LANA-H2A inh: inactive; PRMT1 inh: inactive; ABHD5-PLIN5 inh: inactive; Rtt109 Vps75: inactive; ALR inh: 99; rCAG RNA binder: inactive

What do the screens show for `Cc1cc(C)c(-n2nnnc2SCC(=O)c2cccs2)c(C)c1`?
LANA-H2A inh: inactive; PRMT1 inh: inactive; ABHD5-PLIN5 inh: inactive; Rtt109 Vps75: 60.2; ALR inh: inactive; rCAG RNA binder: inactive

How did S=c1[nH]nc(-c2ccccc2)n1/N=C/c1cccc(Br)c1 do in these assays?
LANA-H2A inh: inactive; PRMT1 inh: inactive; ABHD5-PLIN5 inh: inactive; Rtt109 Vps75: inactive; rCAG RNA binder: inactive

What do the screens show for `CNCCCN1c2ccccc2CCc2ccccc21`?
LANA-H2A inh: 9.8; PRMT1 inh: inactive; ABHD5-PLIN5 inh: inactive; Rtt109 Vps75: inactive; rCAG RNA binder: inactive

What do the screens show for `COCCn1c(SCC(=O)Nc2ccc(C(C)=O)cc2)nc2c([nH]c3ccccc32)c1=O`?
LANA-H2A inh: inactive; PRMT1 inh: inactive; ABHD5-PLIN5 inh: inactive; Rtt109 Vps75: inactive; ALR inh: 98; rCAG RNA binder: inactive

Results for COc1ccc(-c2cc(C(=O)O)c3sc(N4CCCCC4)nc3n2)cc1OC ?
LANA-H2A inh: inactive; PRMT1 inh: inactive; ABHD5-PLIN5 inh: inactive; Rtt109 Vps75: inactive; ALR inh: inactive; rCAG RNA binder: inactive

How did CC1CCCC(C)N1C(=O)CSc1nc2ccccc2s1 (centres undefined) do in these assays?
LANA-H2A inh: inactive; PRMT1 inh: inactive; ABHD5-PLIN5 inh: inactive; ALR inh: 98; rCAG RNA binder: inactive

Results for O=C(Nc1ccccc1)Nc1ccc2snnc2c1 ?
LANA-H2A inh: inactive; PRMT1 inh: inactive; ABHD5-PLIN5 inh: inactive; Rtt109 Vps75: inactive; ALR inh: inactive; rCAG RNA binder: inactive

How did Cc1ccc(OCCCCNC(C)c2ccccc2)c(C)c1 (centres undefined) do in these assays?
LANA-H2A inh: inactive; PRMT1 inh: inactive; ABHD5-PLIN5 inh: inactive; Rtt109 Vps75: inactive; ALR inh: inactive; rCAG RNA binder: inactive

What do the screens show for `O=S1(=O)N=C(Nc2ccc(O)cc2)c2ccccc21`?
LANA-H2A inh: inactive; PRMT1 inh: inactive; ABHD5-PLIN5 inh: inactive; ALR inh: 99; rCAG RNA binder: inactive

How did CCOC(=O)c1[nH]c2ccccc2c1NC(=O)CC do in these assays?
LANA-H2A inh: inactive; PRMT1 inh: inactive; ABHD5-PLIN5 inh: inactive; Rtt109 Vps75: inactive; rCAG RNA binder: inactive

What do the screens show for `OC(c1ccccc1)C(NCc1ccccc1)c1ccccc1` (centres undefined)?
PRMT1 inh: inactive; ABHD5-PLIN5 inh: inactive; rCAG RNA binder: inactive

Results for CCN(CC)S(=O)(=O)c1ccc2oc(SCC(=O)Nc3cc(C)on3)nc2c1 ?
LANA-H2A inh: 99; PRMT1 inh: inactive; ABHD5-PLIN5 inh: inactive; Rtt109 Vps75: inactive; ALR inh: inactive; rCAG RNA binder: inactive

How did O=C(Nc1ncc([N+](=O)[O-])s1)c1ccccc1Br do in these assays?
LANA-H2A inh: inactive; PRMT1 inh: inactive; ABHD5-PLIN5 inh: inactive; Rtt109 Vps75: inactive; ALR inh: 97; rCAG RNA binder: inactive

Results for COC(=O)c1[nH]c2cc(OC)ccc2c1N=CN(C)C ?
LANA-H2A inh: inactive; PRMT1 inh: inactive; ABHD5-PLIN5 inh: inactive; Rtt109 Vps75: inactive; ALR inh: 88.4; rCAG RNA binder: inactive

What do the screens show for `COCCNC(=O)C(=O)NCC1OCCN1C(=O)c1ccc(Cl)cc1` (centres undefined)?
LANA-H2A inh: inactive; PRMT1 inh: inactive; ABHD5-PLIN5 inh: inactive; Rtt109 Vps75: inactive; rCAG RNA binder: inactive

How did Cc1ccc(C(C2=C(O)CC(C)(C)CC2=O)C2C(=O)CC(C)(C)CC2=O)o1 (centres undefined) do in these assays?
LANA-H2A inh: inactive; PRMT1 inh: inactive; ABHD5-PLIN5 inh: inactive; Rtt109 Vps75: inactive; ALR inh: 97.0; rCAG RNA binder: inactive

What do the screens show for `COc1cccc(NC(=S)NNC(=O)Cn2nc(C(F)F)cc2C(F)F)c1`?
LANA-H2A inh: inactive; PRMT1 inh: inactive; ABHD5-PLIN5 inh: inactive; Rtt109 Vps75: inactive; ALR inh: 84.4; rCAG RNA binder: inactive

What do the screens show for `CCN(CC)c1ccc(C(=O)NNC(=O)CCNC(=O)c2ccccc2)cc1`?
LANA-H2A inh: inactive; PRMT1 inh: inactive; ABHD5-PLIN5 inh: inactive; Rtt109 Vps75: inactive; ALR inh: inactive; rCAG RNA binder: inactive

How did CCCS(=O)(=O)NCc1cn2cccc(C)c2n1 do in these assays?
LANA-H2A inh: inactive; PRMT1 inh: inactive; ABHD5-PLIN5 inh: inactive; Rtt109 Vps75: inactive; ALR inh: inactive; rCAG RNA binder: inactive

Results for Cc1oc(-c2ccccc2F)nc1CS(=O)CC(=O)NCc1cccs1 (centres undefined) ?
LANA-H2A inh: inactive; PRMT1 inh: inactive; ABHD5-PLIN5 inh: inactive; Rtt109 Vps75: inactive; ALR inh: 100; rCAG RNA binder: inactive

What do the screens show for `O=C(CSc1nc(NS(=O)(=O)c2ccccc2)cc(=O)[nH]1)Nc1ccc(F)cc1`?
LANA-H2A inh: inactive; PRMT1 inh: inactive; ABHD5-PLIN5 inh: inactive; Rtt109 Vps75: inactive; ALR inh: 98; rCAG RNA binder: inactive

Results for CNC(=O)C1Cc2c(-c3ccc4c(c3)OCO4)ccnc2O1 (centres undefined) ?
PRMT1 inh: inactive; ABHD5-PLIN5 inh: inactive; rCAG RNA binder: inactive

Results for O=c1c2ccccc2c2ccccc2c(=O)n1CC1CCCO1 (centres undefined) ?
LANA-H2A inh: inactive; PRMT1 inh: inactive; ABHD5-PLIN5 inh: inactive; Rtt109 Vps75: inactive; ALR inh: 99; rCAG RNA binder: inactive

Results for Cc1nnsc1C(=O)Nc1cccc(Cl)c1 ?
LANA-H2A inh: 24.6; PRMT1 inh: inactive; ABHD5-PLIN5 inh: inactive; Rtt109 Vps75: inactive; ALR inh: inactive; rCAG RNA binder: inactive

How did CCCCNC(=O)C1C(c2ccc(OC)cc2)=Nc2ccccc2N1C(=O)Cc1cc(OC)cc(OC)c1 (centres undefined) do in these assays?
PRMT1 inh: inactive; ABHD5-PLIN5 inh: inactive; rCAG RNA binder: inactive

How did O=C(N/N=C/c1ccc(OC(=O)c2ccccc2)c([N+](=O)[O-])c1)c1ccc(O)cc1 do in these assays?
LANA-H2A inh: inactive; PRMT1 inh: inactive; ABHD5-PLIN5 inh: inactive; Rtt109 Vps75: inactive; ALR inh: 94; rCAG RNA binder: inactive

Source: PubChem BioAssay
